# Laboratory results taken from PubChem BioAssay AID1347165 (National Center for Advancing Translational Sciences (NCATS), 2019).
# In all, about 220,000 compounds went through this assay and about 5,700 (2.6%) were called active. Inconclusive results (about 18%) are left out. Calls come from the whole dose curve; as a rule, active = well fitted inhibition curve with a large enough effect; inconclusive = small, poorly fitted or top-dose-only effect; inactive = no such curve, though single readings can be large or run the other way. This excerpt belongs to a sample that is enriched for actives.
# Target: Lysine-specific demethylase 5B (Homo sapiens) (UniProt Q9UGL1)
# Sequence (Q9UGL1 whole entry, looked up): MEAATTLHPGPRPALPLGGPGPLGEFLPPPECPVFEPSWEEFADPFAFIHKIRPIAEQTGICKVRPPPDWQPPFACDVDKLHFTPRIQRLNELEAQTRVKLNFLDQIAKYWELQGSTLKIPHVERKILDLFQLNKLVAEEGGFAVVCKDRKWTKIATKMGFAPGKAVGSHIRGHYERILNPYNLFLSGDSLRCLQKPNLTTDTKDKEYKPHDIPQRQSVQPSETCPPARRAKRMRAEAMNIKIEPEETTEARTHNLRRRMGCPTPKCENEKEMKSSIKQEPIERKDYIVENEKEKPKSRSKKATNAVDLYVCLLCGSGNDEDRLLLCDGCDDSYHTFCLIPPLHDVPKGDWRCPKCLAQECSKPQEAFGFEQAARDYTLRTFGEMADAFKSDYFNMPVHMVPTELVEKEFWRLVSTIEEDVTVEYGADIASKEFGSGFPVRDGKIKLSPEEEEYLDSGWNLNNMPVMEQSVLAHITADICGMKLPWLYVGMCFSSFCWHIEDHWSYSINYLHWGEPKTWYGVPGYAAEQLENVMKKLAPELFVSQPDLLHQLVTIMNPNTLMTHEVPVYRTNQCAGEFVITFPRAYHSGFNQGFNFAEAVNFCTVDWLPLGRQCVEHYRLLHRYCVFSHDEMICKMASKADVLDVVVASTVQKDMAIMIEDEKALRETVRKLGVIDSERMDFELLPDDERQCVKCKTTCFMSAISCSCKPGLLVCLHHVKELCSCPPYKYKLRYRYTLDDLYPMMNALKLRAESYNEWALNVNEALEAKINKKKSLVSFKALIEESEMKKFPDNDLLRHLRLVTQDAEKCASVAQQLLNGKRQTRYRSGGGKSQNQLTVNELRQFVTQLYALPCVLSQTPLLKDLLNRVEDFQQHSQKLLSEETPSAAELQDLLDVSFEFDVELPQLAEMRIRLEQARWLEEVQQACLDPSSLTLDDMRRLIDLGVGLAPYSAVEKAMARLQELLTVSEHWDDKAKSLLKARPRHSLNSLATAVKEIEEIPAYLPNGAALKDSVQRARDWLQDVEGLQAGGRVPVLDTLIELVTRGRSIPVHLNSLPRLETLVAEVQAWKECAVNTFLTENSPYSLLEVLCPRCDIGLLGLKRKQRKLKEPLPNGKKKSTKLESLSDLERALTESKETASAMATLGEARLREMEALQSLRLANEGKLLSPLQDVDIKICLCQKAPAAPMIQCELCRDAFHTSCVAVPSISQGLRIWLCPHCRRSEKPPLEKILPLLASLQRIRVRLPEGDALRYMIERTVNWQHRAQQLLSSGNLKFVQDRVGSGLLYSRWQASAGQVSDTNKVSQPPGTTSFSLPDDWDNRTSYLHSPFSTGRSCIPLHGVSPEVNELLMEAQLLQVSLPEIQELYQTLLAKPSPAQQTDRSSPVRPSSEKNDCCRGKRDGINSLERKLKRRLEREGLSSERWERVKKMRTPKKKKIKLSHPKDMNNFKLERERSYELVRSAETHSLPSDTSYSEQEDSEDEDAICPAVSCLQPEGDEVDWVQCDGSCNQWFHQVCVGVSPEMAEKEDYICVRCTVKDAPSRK
# Assay: Primary screen for KDM5B Histone Demethylases FDH-coupled qHTS; note: nearly all actives have a fitted effect of over 70% in size; for activity change, negative = inhibition: 0% is about no effect
# Conditions: FDH-coupled NADH fluorescence (FDH is formaldehyde dehydrogenase); series mostly up to 57.7 µM; activity change, negative = inhibition: at the top concentration
# Summary of the method: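 qHTS format, multiple compound concentrations. Buffer 50 mM HEPES pH 7.5/0.01% Tween-20; 200 nM KDM5BΔAP final; 10 min compound preincubation; substrate-mix levels 12.5 µM peptide, 25 µM α-KG, 0.25 mM NAD⁺; 30 min RT; ΔRFU.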
# Potency is the fitted concentration of half-maximal effect.
SMILES,"activity change, negative = inhibition",Potency
COc1ccc2cc(C(=O)NCC3CCCO3)[nH]c2c1 (stereo not given),-50.3% (inactive),–
COc1ccc(CC(=O)Nc2ccc(C(=O)NC(C)(C)C)cc2)cc1,5.55% (inactive),–
CC(=O)N1CCN(C(=O)C[C@@H]2c3nc(NC(=O)c4cccs4)sc3C[C@@H]3[C@](C)(CO)[C@H](O)CC[C@]32C)CC1,-22.1% (inactive),–
Cc1ccc2c(C(=O)N3CCCC(C#N)C3)cc(-c3cnn(C(C)C)c3)nc2c1 (stereo not given),–,28.2 µM (active)
CCC(C)c1ccc(NC(=S)N2CCCC2)cc1 (stereo not given),-10.6% (inactive),–
O=C(c1cnc(N2CCCCC2)c2ccccc12)N1CCN(c2ccccn2)CC1,-0.794% (inactive),–
CCc1cccc(-n2c(SCc3nc4ccccc4o3)nnc2N2CCOCC2)c1,-1.04% (inactive),–
Cc1ccc(-c2ccc3nnc(CNC(=O)c4cccnc4)n3n2)cc1C,–,31.6 µM (active)
O=C(NCCCN1CCCC1)c1cccnc1,3.9% (inactive),–
CC1CCN(c2nc3c(c(=O)n(C)c(=O)n3C)n2CC(=O)c2ccc(Br)cc2)CC1,-2.78% (inactive),–
COc1ccc2nc(SCC(=O)Nc3ncccn3)[nH]c2c1,10.3% (inactive),–
Cc1cc(C)c(C(=O)Nc2ccccc2)c(SCC(=O)NC2CCCCC2)n1,6.57% (inactive),–
CCCCn1nc(C(=O)NC(CC)CC)c2ccccc2c1=O,13.2% (inactive),–
COc1cc2c(C(=O)N(C)c3cc(Cl)ccc3OC)cn(C)c(=O)c2cc1OC,35.9% (inactive),–
O=C(OCc1nc2ccccc2o1)c1cc(F)cc(F)c1,-13% (inactive),–
COc1ccc2c(c1)OCC(C(=O)N1CCCN(c3ncccn3)CC1)C2 (stereo not given),–,25.1 µM (active)
NC(=O)c1ccc(OC2CCN(C(=O)c3ccc(F)cc3)CC2)nc1,-3.04% (inactive),–
O=C(c1ccccc1)c1ccc(C(=O)N2CCN(c3ccccc3)CC2)cc1,-3.85% (inactive),–
COCCn1c(C)cnc1CC1CCN(C(=O)c2ccc(OC)cc2OC)CC1,34.2% (inactive),–
Cc1ccc(C)c(NC(=O)C(c2ccccc2)n2cnc3c2c(=O)n(C)c(=O)n3C)c1 (stereo not given),-13.9% (inactive),–
CN(c1ccccc1)S(=O)(=O)c1ccc(NC(=O)COc2ccccc2)cc1,18.6% (inactive),–
N#CC1(NC(=O)COC(=O)CCN=C2NS(=O)(=O)c3ccccc32)CCCCC1,6.37% (inactive),–

SMILES,"activity change, negative = inhibition",Potency
Cc1cccc(C)c1OCC(O)Cn1cnc2c(cnn2-c2ccc(F)cc2)c1=O (stereo not given),5.4% (inactive),–
Cc1oc(-c2cccs2)nc1CC(=O)N1CCCC1c1ccccc1 (stereo not given),724% (inactive),–
O=C(CN1CCN(Cc2ccc(Cl)cc2)C1=O)NCc1ccc(F)cc1,-11.5% (inactive),–
Cc1ccc(C(=O)N2CCC3(CC2)CC(=O)c2ccccc2O3)cc1,–,25.1 µM (active)
Cn1ncc2c(C(=O)NCc3cccnc3)cc(C(C)(C)C)nc21,–,100 µM (active)
CN(CC(=O)N1CCCC1)c1nc(-c2cccs2)nc2ccccc12,4.38% (inactive),–
CC1(C)C/C(=N/Nc2ccc([N+](=O)[O-])cc2[N+](=O)[O-])C(C)(C)O1,22% (inactive),–
COc1ncccc1-c1cnc2[nH]cc(CC(=O)N(C)Cc3ccccc3)c2c1,–,28.2 µM (active)
CN1CCc2c([nH]c3ccccc23)C12CCN(C(=O)c1nccc3ccccc13)CC2,1.36% (inactive),–
O=C(Nc1cccc(F)c1)c1cc2n(n1)CC(c1ccc(Cl)cc1)OC2 (stereo not given),–,22.4 µM (active)
O=C1Nc2ccccc2CC12CCN(CC1CC1)C2 (stereo not given),20.3% [at 86.2 µM] (inactive),–
CCOc1ccc(CC(=O)N2CCCC3(C2)Nc2cccnc2NC3=NC2CCCC2)cc1 (stereo not given),–,28.2 µM (active)
COc1ccc(C(C)=O)cc1CN1CCN(C/C=C/c2ccccc2)CC1,-9.81% (inactive),–
Cc1c(C)n2c3c(=O)[nH]c(=O)n(C)c3nc2n1CCN1CCN(Cc2ccc(F)cc2)CC1,16.1% (inactive),–
COc1ccc(CNC(=O)NCC(=O)N2CCCCCCNC(=O)CC2c2ccccc2)cc1 (stereo not given),10.8% (inactive),–
CC(=O)N1CCC(Cc2ccc(C(=O)NC3CC3)cc2)CC1,4.77% (inactive),–
Cc1cnc(CC2CCN(C(=O)c3cccc4[nH]ccc34)CC2)n1CC1CC1,–,22.4 µM (active)
COc1cc(C2Nc3ccc(C)cc3[C@H]3OCCC[C@@H]23)cc(Cl)c1O (stereo not given in full),-7.36% (inactive),–
O=C1COc2ccc(-c3cncnc3)nc2CN1Cc1ccc(F)cc1,-30.4% [at 86.2 µM] (inactive),–
Cc1c(-c2ccc(Cl)cc2)nc2ccccc2c1C(=O)NC1CCCCCCC1,-6.4% (inactive),–
CC1(C(=O)NCC2CCCO2)CCCc2cnc(Nc3ccccc3)nc21 (stereo not given),-3.33% [at 86.2 µM] (inactive),–
c1cncc(CNc2cc(-c3cnc4ccccc4n3)c3cc[nH]c3n2)c1,-21.9% (inactive),–

SMILES,"activity change, negative = inhibition",Potency
Cc1cc(C)c2nc(SCC(=O)NC(=O)NC(C)(C)C)cc(C)c2c1,1.49% (inactive),–
CCOc1ccc(NC(=O)CSc2nc3c(c(=O)[nH]2)CN(Cc2ccc(Cl)cc2)CC3)cc1,-4.81% (inactive),–
O=C(Nc1cccc(Cl)c1)N1CCN(c2cc(=O)n3nc(-c4ccco4)sc3n2)CC1,15.2% (inactive),–
Cn1cc(C(=O)N2CCN(C(=O)Cc3ccccc3)CC2)c2ccccc21,10.9% (inactive),–
Cn1c(SCc2ccc(F)cc2)nnc1-c1ccncc1,17.7% (inactive),–
O=C(OCc1ccc(F)cc1)c1cnc2ccccc2n1,-22.5% (inactive),–
CN(C)CCN(Cc1ccc(Cl)cc1)C(=O)c1ccncc1,-6.95% (inactive),–
O=C([C@@H]1C[C@H](c2ccc(F)cc2)N([S+](=O)([O-])C2CC2)C1)N1CCN(c2ccccn2)CC1,–,20 µM (active)
COc1ccc(CCC(=O)N2C[C@@H](Oc3ccccc3)C[C@H]2C(=O)N2CCOCC2)cc1,9.49% (inactive),–
COCCN1CCOc2nc(-c3cccc(C)c3)ncc2C1=O,-21.3% [at 86.2 µM] (inactive),–
O=C(Cc1ccc(F)cc1)NC1CCN(c2cc(-c3ccc(Cl)cc3)[nH]n2)CC1,-21.9% (inactive),–
CC(C)(C)c1ccc(C(=O)N2C[C@@H](CO)[C@H](c3ccccn3)C2)cc1,11.8% (inactive),–
COc1ccc2c(c1)OCC(C(=O)NCc1cc3cc(OC)ccc3[nH]1)C2 (stereo not given),–,25.1 µM (active)
O=C(c1ccccc1F)N1CCC2(CC1)C(=O)NN=C2C1CC1,7.64% [at 86.2 µM] (inactive),–
Cc1noc(C)c1-c1cc(-c2cncnc2)cn2cncc12,-16.6% [at 115 µM] (inactive),–
O=C(N[C@@H]1CN(c2ccncn2)C[C@H]1CO)C1CCCC1,12% (inactive),–
CC1CCN(C(=O)CCNc2c(-c3ccc(F)cc3)nc3cnccn23)CC1,–,31.6 µM (active)
CC(C)NC(=O)NC(=O)CSc1nc(-c2ccco2)nc2ccccc12,-18.9% (inactive),–
Cc1cc(C)c(NC(=O)COc2ccc(C(=O)Nn3c(C)ccc3C)cc2)c(C)c1,-27.9% (inactive),–
O=C(c1ccnc(-c2nnc3ccc(N4CCOCC4)nn23)c1)N1CCCCC1,-40.3% [at 86.2 µM] (inactive),–
CCCOc1ccc2ccccc2c1CN(C)C(=O)c1n[nH]c(=O)c2ccccc12,21.4% (inactive),–
